Laboratory results published in PubChem BioAssay AID488969 (Vanderbilt High Throughput Screening Facility, 2010).
In all, about 110,000 compounds were measured (“z-score”: median about -0.1, highest 2% from about 2 on). The sample as a whole holds a higher share of the highest values than the screen did. Calls of active or inactive are those of the source.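 How the source made its calls: active means z-score in the third read window above 3 or below -3; inactive means the rest.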

What follows are compounds tested against Metabotropic glutamate receptor 8 (Rattus norvegicus) (UniProt P70579) (assay: mGluR8 Gi/Go-coupled signaling modulation – cell-based, rat, thallium flux, HTS, primary screen (AID 488969)). Conditions: HEK293 rat mGluR8, GIRK (G protein-gated inwardly rectifying potassium channel) thallium flux, FluoZin2; at 10 µM; stronger effect = higher value; submaximal glutamate (EC20) added with thallium.
Chain of Metabotropic glutamate receptor 8 (Rattus norvegicus) (P70579 whole entry, looked up): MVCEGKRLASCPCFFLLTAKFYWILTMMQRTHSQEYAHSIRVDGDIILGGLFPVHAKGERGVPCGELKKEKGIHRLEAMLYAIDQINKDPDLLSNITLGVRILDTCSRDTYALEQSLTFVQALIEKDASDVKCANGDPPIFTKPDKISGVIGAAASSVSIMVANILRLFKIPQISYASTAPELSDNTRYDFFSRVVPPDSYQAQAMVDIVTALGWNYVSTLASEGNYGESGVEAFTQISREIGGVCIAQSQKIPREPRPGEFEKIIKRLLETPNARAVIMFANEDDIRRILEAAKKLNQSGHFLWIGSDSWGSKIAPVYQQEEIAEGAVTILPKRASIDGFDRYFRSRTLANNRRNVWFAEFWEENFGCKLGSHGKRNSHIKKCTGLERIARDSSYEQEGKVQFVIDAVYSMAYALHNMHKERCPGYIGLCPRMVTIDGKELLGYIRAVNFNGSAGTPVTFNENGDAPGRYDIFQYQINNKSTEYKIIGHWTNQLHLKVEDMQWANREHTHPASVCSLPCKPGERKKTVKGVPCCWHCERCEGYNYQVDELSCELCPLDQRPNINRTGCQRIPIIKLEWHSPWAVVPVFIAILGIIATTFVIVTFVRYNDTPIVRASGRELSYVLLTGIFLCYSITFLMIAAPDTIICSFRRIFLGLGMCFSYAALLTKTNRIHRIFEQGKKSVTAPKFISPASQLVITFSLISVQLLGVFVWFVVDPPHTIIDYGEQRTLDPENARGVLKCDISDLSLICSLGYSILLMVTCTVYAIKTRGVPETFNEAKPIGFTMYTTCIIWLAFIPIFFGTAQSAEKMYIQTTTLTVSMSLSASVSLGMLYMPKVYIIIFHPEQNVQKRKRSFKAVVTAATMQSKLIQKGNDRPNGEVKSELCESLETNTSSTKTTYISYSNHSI

SMILES	z-score
CC(C)C(NC(=O)c1ccccc1NC(=O)c1ccco1)C(=O)O (stereo not given)	-0.744
O=C(Nc1ccccc1)c1ccc(OC(=O)c2cc3ccccc3o2)cc1	-0.284
CC(C)(C)NC(=O)/C(=C/c1ccco1)c1ccccc1	-0.0597
O=C(NC(NC(=S)Nc1ccccc1C(=O)O)C(Cl)(Cl)Cl)c1ccco1 (stereo not given)	-0.106
CCN(c1ccccc1)S(=O)(=O)c1cc(C(=O)Nc2ccc(F)c(F)c2)ccc1F	-0.178
N#Cc1ccc(OCC(=O)N/N=C2\CCc3ccccc32)cc1	-0.239
Oc1ccccc1C1=Nc2ccccc2N=C(c2cccs2)C1	0.0299
C/C(N)=C(/C#N)C(=O)CSc1nc2ccccc2c(=O)n1CCCO	-0.389
N#Cc1cc2c(nc1SCC(N)=O)CCCCC2	-0.0763
Cc1cncn1CCc1nc2c3ccccc3nc(=S)n2[nH]1	-0.535
COc1cc(NS(=O)(=O)c2cc(C)ccc2OC)c(OC)cc1Cl	0.494
CCOC(=O)c1cc(-c2ccc(OC(F)F)cc2)nc2nc(SC)[nH]c(=O)c12	-0.208
COc1ccccc1NC(=O)Cc1c(F)cccc1Cl	-0.193
O=C(N[C@@H](Cc1ccccc1)c1nc2ccccc2[nH]1)c1cc([N+](=O)[O-])ccc1Cl	-0.361
COc1ccc(NC(=O)CSc2nnc(Cc3cccn3C)n2-c2ccc(F)cc2)cc1OC	-0.626
O=C(Cc1ccccc1)N/N=C/c1cc(Br)c(Br)o1	-0.248
O=C(/C=C/c1ccccc1)NC(NC(=S)Nc1cccc(Cl)c1)C(Cl)(Cl)Cl (stereo not given)	1.36
Cc1ccccc1N1C(=O)C(Oc2ccc(Cl)cc2)C1CNCCCOC(C)C (stereo not given)	2.95
O=C(Cc1nc(=O)c2ccccc2s1)Nc1ccccc1	-0.368
O=C1c2cccc3c(N4CCCCC4)ccc(c23)C(=O)N1CCO	-0.897
COc1cc(/C=C(\C#N)C(=O)Nc2cccnc2)ccc1OC(C)C	2.99
CCOC(=O)c1c(-c2ccc(Cl)cc2)c(C#N)c(=O)n(N)c1N	-0.497
CCCCn1c(SCC(=O)Nc2ccccc2C(F)(F)F)nc2ccsc2c1=O	0.00651
O=C1/C(=C\Nc2ccc(Cl)cc2)CCN1c1ncccn1	0.111

SMILES	z-score
Clc1ccc2c(c1)-c1nnc(Br)n1-c1ccccc1S2	-4.38 (active)
S=c1[nH]nc(-c2ccc3ccccc3n2)n1-c1ccccc1	0.119
CCc1nc(C)cn1S(=O)(=O)c1cc(Cl)c(OC)cc1Cl	2.99
CC(C)OC(=O)CSc1nnc(Cc2ccccc2)n1Cc1ccco1	-0.4
O=C(CCn1c(=O)oc2ccccc21)N(Cc1ccccc1)c1ccccn1	0.207
CC(C)(C)c1ccc(-c2conc2N)cc1	2.09
CCn1c(=S)[nH]c2nc3c(cc2c1=O)CCCC3	2.31
CCn1c(C)c(C2=CCN(S(=O)(=O)c3ccc(C)cc3)CC2)c2ccccc21	0.0891
COc1ccc(NC(=O)COC(=O)CC23CC4CC(CC(C4)C2)C3)c([N+](=O)[O-])c1	2.75
Cc1occc1C(=O)N/N=C/C1=C(N2CCOCC2)C(=C\c2ccc(Cl)cc2Cl)/CC1	0.0547
CNc1nc(OCC(F)(F)F)nc(N2CCN(C34CC5CC(CC(C5)C3)C4)CC2)n1	0.418
CC(=O)c1ccc(N2CCCC2)c(F)c1	2.4
CCC(C)N=CC1=C(O)CC(c2ccccc2)CC1=O (stereo not given)	2.05
CCOC(=O)c1ccc(NC(=O)CSc2nnc(-c3cccs3)n2C)cc1	-0.387
CC(OC(=O)CN1C(=O)C2CCCCC2C1=O)C(=O)Nc1ncc(Cl)cc1Cl (stereo not given)	0.031
CC1CCC(NC(=O)Nc2cccs2)CC1 (stereo not given)	0.643
CCOC(=O)C1CCCN(C(=O)c2cn(CC(C)C)c(=O)c3cc(OC)c(OC)cc23)C1 (stereo not given)	-0.759
O=C(N/N=C\c1ccc(Cl)cc1Cl)c1sccc1-n1cccc1	-0.203
Cc1ccc(S(=O)(=O)NCC(=O)N(CC(=O)NCc2ccco2)Cc2ccc3c(c2)OCO3)cc1	-0.622
Cc1[nH]c2ccccc2c1NC(=O)CN1CCN(Cc2ccc3c(c2)OCO3)CC1	-0.288
COc1ccc(N=c2oc3cc(O)ccc3cc2C(=O)NCC2CCCO2)c(OC)c1 (stereo not given)	-0.403
COC(=O)Nc1cc(C)nc2ccccc12	0.301
CCSc1nnc(NC(=O)C2Cc3ccccc3CN2S(=O)(=O)CC)s1 (stereo not given)	0.295
O=C(NC(=S)Nc1ccccn1)c1cc(-c2ccccc2)nc2ccccc12	3.22 (active)

SMILES	z-score
CC1CC(Nc2cccc(O)c2)=CC(=O)O1 (stereo not given)	-0.0768
Cc1c(N=C2SCC(=O)N2/N=C/c2ccccc2Cl)c(=O)n(-c2ccccc2)n1C	0.339
CC(C)(C)c1ccc(-c2nc(-c3ccncc3)no2)cc1	-0.17
CCOC(=O)Nc1cc(C)ccc1OC	0.0736
Cc1ccc(-n2[nH]c(C)c(C=Nc3ccc4[nH]c(=O)[nH]c4c3)c2=O)cc1	-0.443
O=C(NCCc1ccncc1)C12CC3CC(CC(C3)C1)C2	0.467
COc1ccccc1OCC(=O)Nc1oc(-c2ccccc2)c(-c2ccccc2)c1C#N	2.87
O=C(/C=C/c1ccc(OCc2ccccc2)c(OCc2ccccc2)c1)c1cccnc1	0.691
CCOc1ccc(NCc2cc3c(C(C)(C)C)nn(-c4ccccc4)c3[nH]c2=O)cc1	-0.079
COC(=O)c1c(C)[nH]c(C(=O)CSc2ncnc3sc(-c4ccccc4)cc23)c1C	1.11
CCN1CCCC1CNc1ncnc2c1[nH]c1ccc(F)cc12 (stereo not given)	2.55
Cc1cccc(N2CCN(C(=O)Cn3nc(Cc4ccncc4)c4ccccc4c3=O)CC2)c1C	-0.488
Fc1ccc(NC(=S)N/N=C/c2ccc(F)c(F)c2)c(F)c1	13 (active)
COc1ccc(-c2noc(CCC(=O)NCC3CCN(Cc4cccc(C)c4)CC3)n2)cc1	0.183
O=C1C2CCCN2C(c2cccc(Br)c2)N1c1ccc(F)cc1 (stereo not given)	-0.401
O=C(CC1NCCNC1=O)OCc1ccccc1 (stereo not given)	0.419
Cc1cccc(N2C(N)=NC(N)=NC23CCCCC3)c1	2.24
COc1cc(OC)cc(C(=O)NCc2n[nH]c(=S)n2-c2ccccc2OC)c1	-0.981
CC(C)(C)OC(=O)COc1cc(OCC(=O)OC(C)(C)C)c2c(=O)cc(-c3ccccc3)oc2c1	-0.331
COc1ccc(Cl)cc1N(CC(=O)Nc1ccccc1SC)S(C)(=O)=O	0.203
COc1ccc(CN(C)CC(=O)NC(=O)NCc2ccccc2)cc1OC	5.52 (active)
O=C1CCCC2=C1C(c1ccncc1)c1c(nc(SCc3ccccc3)[nH]c1=O)N2 (stereo not given)	-1.55
COc1ccc(NC(=O)OCCn2c([N+](=O)[O-])cnc2C)cc1	-0.144
Cc1cccc(CN2C(=O)N/C(=C/c3ccc(C)s3)C2=O)c1	-0.147

SMILES	z-score
Cc1cc(C)nc(-n2nc(C)cc2NC(=O)CNC(C)c2ccccc2)n1 (stereo not given)	0.124
C=CCN(c1ccc(C(=O)NCCc2ccccc2)cc1)S(C)(=O)=O	-0.00787
Cc1ccccc1-c1nc(CN2CCC(C(=O)NCCCN3CC(C)CC(C)C3)CC2)c(C)o1 (stereo not given)	2.43
O=C(CSc1ccc2nnc(-c3ccc(Cl)cc3)n2n1)N1CCCc2ccccc21	0.00121
COc1cc(C(=O)NNC2=CC(=O)CC(C)(C)C2)cc(OC)c1OC	-0.21
CCCN1C2=NS(=O)(=O)CCN2c2ccccc21	0.249
CCc1ccc(NCc2cc3c(C)nn(-c4ccccc4)c3[nH]c2=O)cc1	5.48 (active)
Cc1ccc(C(=O)NC(=S)Nc2ccc3c(c2)OCCO3)c(C)c1	2.7
COC(=O)c1c(NC(=S)NC(=O)c2ccco2)sc2c1CCCC2	3.53 (active)
Cc1ccc2cccc(NC(=S)NC(=O)c3ccccc3)c2n1	1.02
Cc1cccc(NC(=S)NNC(=O)c2sccc2C)c1	2.13
CCn1c(CCCOc2ccc(Cl)cc2Cl)nnc1SCC(=O)Nc1cccc(F)c1	-0.135
NNC(=O)c1nnn(-c2nonc2N)c1-c1cccs1	-0.0988
Fc1ccc(Cn2nnnc2CN2CCN(C3CCCCC3)CC2)cc1	0.354
Cc1ccc(/C=N/NC(=O)c2cc3c(ccc4ccccc43)o2)cc1[N+](=O)[O-]	-0.185
CCc1cc(C(c2ccc(OC)c(OC)c2)N2CCOCC2)c(NC(=O)c2ccccc2)s1 (stereo not given)	-0.47
O=C(NC(Nc1nc2ccc([N+](=O)[O-])cc2s1)(C(F)(F)F)C(F)(F)F)c1ccccc1	6.52 (active)
O=C(OCCN1C(=O)c2cccc3c(N4CCOCC4)ccc(c23)C1=O)c1ccc(Cl)cc1Cl	-0.884
COc1cc(C)c(NC(=S)Nc2cccc(Cl)c2)cc1OC	0.0992
Cc1ccc(NC(=O)Cn2nnc(-c3ccccc3NC(=O)c3cccs3)n2)cc1	-0.57
CC1CCN(c2cc(N3CCOCC3)c([N+](=O)[O-])cc2F)CC1	2.53
O=C(c1ccc(-n2cnnn2)cc1)N1CCCCC1	0.294
COc1ccc(S(=O)(=O)CCC(=O)NCCc2cccc(C)c2)cc1	0.00176
O=C(c1ccc(CS(=O)(=O)c2ccccc2)o1)N1CCN(c2ncccn2)CC1	-0.184

SMILES	z-score
COc1ccc(Cc2c(N)nc(N)nc2N)cc1	-0.264
O=C(COc1ccc(C(=S)N2CCOCC2)cc1)N1CCCC1	-0.301
COc1c(F)c(F)c(C(=O)Nc2ccc3oc(-c4ccncc4)nc3c2)c(F)c1F	-0.29
CCOC(=O)c1sc(Nc2nc3c(F)cccc3s2)cc1C	0.23
Cc1cc(=O)oc(C)c1C(=O)OCC(=O)c1ccc2ccccc2c1	-0.249
Cc1nc(NC(=O)c2ccccc2)sc1-c1csc(NCc2ccco2)n1	0.00275
CC(=O)Oc1ccc2oc(=O)c3c(c2c1)CCCN3C(=O)CN1CCN(c2ncccn2)CC1	-0.26
O=C(NC(=S)Nc1ccc(N2CCOCC2)cc1)c1ccc2c(c1)OCCO2	0.0862
CC/C(=N\NC(=O)c1csc(C)c1C)c1cccs1	1.32
Cc1ccc(Oc2ncc(CN3CC(C)OC(C)C3)s2)cc1 (stereo not given)	-0.107
CCc1ccc(OCC(O)CN2CCC(CN3C(=O)c4cccc5cccc(c45)C3=O)CC2)cc1 (stereo not given)	-0.57
COC(=O)c1sccc1NC(=O)CN(C)NS(=O)(=O)c1ccc(Cl)cc1	-0.811
CC1CCc2nn(CC(=O)NC3CCCC3)cc2C1 (stereo not given)	-0.653
COn1c(=O)c(-c2ccc(Cl)cc2)[n+]([O-])c2ccccc21	-0.503
Cc1cccc(C)c1NC(=O)C(NC(=O)c1ccccn1)c1ccc([N+](=O)[O-])cc1 (stereo not given)	2.97
Oc1c(/C=N/c2ncn[nH]2)ccc2ccccc12	0.0888
CC1=CC(C)(C)Nc2ccc(OC(=O)C(Cc3ccccc3)N3C(=O)c4ccccc4C3=O)cc21 (stereo not given)	1.05
Cn1nnnc1SCC(=O)Nc1nc(-c2ccccc2)c(-c2ccccc2)o1	-0.0372
COC(=O)c1cccc(NC(=O)NC23CC4CC(CC(C4)C2)C3)c1	-0.16
S=c1[nH]nc(Cc2cccc3ccccc23)n1-c1ccccc1	-0.324
CC(=O)/C(=N\Nc1ccccc1Cl)Sc1cccc2cccnc12	0.299
Cc1ccc(C(=O)c2cn[nH]c2-c2cc(Cl)ccc2O)cc1	-0.48
COc1cccc(C(C(=O)NC2CCCC2)N(Cc2ccco2)C(=O)c2ccco2)c1OC (stereo not given)	-0.188
O=C1C(Cl)=C(N2CCOCC2)C(=O)N1c1cccc(Cl)c1	13.9 (active)
